Measurements as given in PubChem BioAssay (NCI).
Compounds without any hit were thinned out: in the full panel of roughly 83,000, 20% have a hit.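 Cell lines were cultured in 96-well plates, exposed to a single compound concentration, and assessed for percent growth 48 hours later.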 Activity calls are given as the source filed them. How the source made its calls: active means growth percent below 10; inactive means the rest.

These compounds were tested on SR leukemia (assay: NCI-60 one-dose screen, 48 h (100 = growth as untreated, 0 = no growth, -100 = all killed)). Conditions: 10 µM unless noted.

Question: For `COc1ccc(/C=C/C(=O)/C=C/c2cc3ccccc3[nH]c2=O)cc1`, which growth is on record?
Answer: The growth was -2.08% (active).

Question: How did the growth turn out when `CCCCCC(=C/c1ccccc1)/C=N/N=C(N)N` was run?
Answer: Its growth is -2.56% (active).

Question: With `CC([C@H]1CC=C2C3CCC4=C[C@@H](N(C)C)CC[C@]4(C)C3CC[C@@]21C)N(C)C` (some centres not stated) as the compound, how does the growth read?
Answer: The growth was 71.5% (inactive).

Question: How did the growth turn out when `C=CN(C)S(C)(=O)=O` was run?
Answer: Its growth is 14.2% (inactive).

What follows are compounds tested on RPMI-8226 leukemia in the same assay as above. Conditions: 10 µM unless noted.

Question: How did the growth turn out when `CCCCCCCCC1OC1CCCCCCCC(=O)O` (configuration not stated) was run?
Answer: Its growth is 98.4% (inactive).

Question: Which growth does the source give for `O=c1[nH]c(=S)[nH]c(O)c1/C=C1\C=Nc2ccccc21` here?
Answer: Its growth is 72.2% (inactive).

Question: How did the growth turn out when `CCOC1=C(Cl)C(=O)C(OCC)=C(Cl)C1=O` was run?
Answer: Its growth is 105% (inactive).

Question: `O=C1C(=O)c2ccccc2C(O)=C1CCCc1ccc(Oc2ccccc2)cc1` was tested. Which growth did it give?
Answer: The growth was 22.3% (inactive).

Question: How did the growth turn out when `CCN(CC)CCCC(C)Nc1c(C)cnc2cc(Cl)c(C)cc12` (configuration not stated) was run?
Answer: Its growth is 43.6% (inactive).

Question: With `Oc1ccc([S+](c2ccc(O)cc2)c2ccc(O)cc2)cc1` as the compound, how does the growth read?
Answer: The growth was 96% (inactive).

Question: How did the growth turn out when `Cn1c2c(cc(S(=O)(=O)c3ccccc3)c1=O)CCc1c-2cnn1-c1ccc(Cl)cc1` was run?
Answer: The growth was 49.3% (inactive).

Question: For `CCCCCN1CCN(C(CC(=O)c2ccccc2)C(=O)c2ccccc2)CC1` (configuration not stated), which growth is on record?
Answer: Its growth is 12.6% (inactive).

Question: How did the growth turn out when `S=C(N/N=C/c1cc(Cl)cc(Cl)c1)NC12CC3CC(CC(C3)C1)C2` was run?
Answer: The growth was 73.8% (inactive).

Question: `CC(=O)c1ccc2c(c1)c1ccccc1n2C` was tested. Which growth did it give?
Answer: The growth was 93.2% (inactive).

Question: For `CC1(C)NC(=S)NC1=O`, which growth is on record?
Answer: Its growth is 101% (inactive).

Question: `O=C(NC1CCN(Cc2ccccc2)CC1)c1cc(-c2cccnc2)nc2ccc(Cl)cc12` was tested. Which growth did it give?
Answer: Its growth is 47.3% (inactive).

Question: `O=C(O)CS(=O)c1ccc(Cl)cc1` (configuration not stated) was tested. Which growth did it give?
Answer: Its growth is 116% (inactive).
